# Assay results published in PubChem BioAssay (NCATS).
# Values without a mark were called inactive. The source made the active and inactive calls. The call rests on the fitted dose curve; in most records, active means well fitted inhibition curve with a large enough effect; inconclusive means small, poorly fitted or top-dose-only effect; inactive means no such curve, though single readings can be large or run the other way.
# Biological target: Single-stranded DNA cytosine deaminase (Homo sapiens) (UniProt Q9GZX7)
# Sequence (Q9GZX7 whole entry, looked up): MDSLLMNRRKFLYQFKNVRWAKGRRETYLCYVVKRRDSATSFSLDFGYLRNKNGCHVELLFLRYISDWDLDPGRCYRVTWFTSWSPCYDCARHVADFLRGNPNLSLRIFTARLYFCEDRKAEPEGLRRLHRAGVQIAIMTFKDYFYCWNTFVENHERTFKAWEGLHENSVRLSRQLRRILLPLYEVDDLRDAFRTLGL
# Assay: Validation qHTS assay for inhibitors of Activation Induced Cytidine Deaminase (AID): AID signal (AID 1347429)
# Settings: Recombinant AID, FRET ssDNA deamination with UDG, fluorescence; series mostly up to 115 µM; activity change, negative = inhibition: at the top concentration
# Description: Assay Provider (PI) Patricia Gearhart Ph.D. National Institute on Aging National Institute of Health (NIH), Bethesda, MD Assay Provider (PI) Rahul Kohli Ph.D. Perelman School of Medicine University of Pennsylvania, Philadelphia, PA Activation-Induced Deaminase (AID) is a cytosine deaminase which converts cytosine into uracil within stretches of ssDNA. The presence of uracil in DNA initiates a cascade of mutagenic DNA repair to introduce point mutations and DNA double strand breaks. Specific targeting of AID to the immunoglobulin heavy chain loci (Igh) promotes mutagenesis in the antibody variable region for somatic hypermutation (SHM) or switch regions leading to class switch recombination (CSR). However, AID also plays a role in accumulating unnecessary mutations across the genome. Mis-targeting of AID results in the initiation of tumor development and leads to greater drug resistance among cancer cells when continually expressed. To identify an AID inhibitor, a small molecule library will be screened in collaboration with NCATS core facility at NIH. To confirm biological function, inhibitors will be examined in an in vitro murine B-cell activation assay and subsequent secondary validation screens. Top molecules will be further screened to identify inhibitory efficacy against a wild type primary splenocytes assay. Using these approaches, we hope to identify a small molecule with great efficacy and low toxicity for use as a molecular probe to further characterize AID's intricacies, or even as a therapeutic. A FRET based analysis of cytosine deamination, was developed to identify potential inhibitors of AID catalytic activity. This screen has two signal output, Read 1 evaluates the AID inhibition response. The second readout (Read 2) evaluates UDG response and is uses as a counterscreen to exclude false positive inhibitors. Inhibition in AID and inactivity in the UDG signal is the desired outcome for this assay.
# PROTOCOL TABLE SEQUENCE No. (e.g., 1, 2, 3, etc.); […] (e.g., Cells, Incubation, Reagent, etc.); VALUE; DESCRIPTION 1a; Reagent; 3 uL; [4/3x] […] 250 nM DJC20 / 250 nM DJC23 [Substrate] 5; Time; 4 hr; incubation at room temperature 6; Reagent; 4 uL; [2x] 250 mM NaOH 7; Time; 15 sec; centrifuge at 1000 rpm 8; Time; 30 min; incubation at room temperature 9a; Detection; fluorescence (Read 1: AID); EnVision (PerkinElmer) plate reader, 540 excitation and 590 emission filters 9b; Detection; fluorescence (Read 2: UDG); EnVision (PerkinElmer) plate reader, 560 excitation and 665 emission filters NOTES (numbers refer to sequence above) 1a; Reagents were dispensed in a medium-binding black solid-bottom Greiner plates (789176F) using a BioRptr liquid dispenser. Dispense 3 uL of [4/3x] 1 uM AID (provided by Kohli lab) and [4/3x] 2 U/mL UDG (NEB M0280L) into columns 1, 2, 5 to 48. 1b; Dispense 3 uL of [4/3x] 2 U/mL UDG into column 3. 1c; Dispense 3 uL of [4/3x] 1 uM AID into column 4. 2a; Compound ([…] [uM] (0.64; 3.2; 16; 80; 400; 2,000; 10,000; 20,000) double pin-transferred (Dip Factor = 2) using the Kalypsys (Wako USA) pintool equipped with a 1536 pinhead for a final concentration range of 7.32 nM - 114 uM. 2b; 10 mM Aurintricarboxylic Acid (Sigma A1895) (ATA, 8-point, n = 2, 1:2.5 dilution in column 2) double pin-transferred (Dip Factor = 2) using the Kalypsys (Wako USA) pintool equipped with a 1536 pinhead for a [final] range of 186 nM - 114 uM. 3; Room temperature incubation. 4; Dispense 1 uL of substrate mixture from the Kohli lab [4x] […] DJC20 and [4x] 250 nM DJC23 into columns 1 to 48 . 5; Room temperature incubation. 6; Dispense 4 uL of substrate mixture [2x] 250 mM NaOH into columns 1 to 48. 7; Centrifugation step to remove bubbles. 8; Room temperature incubation 9a; Fluorescence signal (column label AID) was read using the EnVision plate reader. Excitation filter = 540(8) nm, barcode = 311; Emission filter = 590(20) nm, barcode = 217; Mirror = D555, barcode = 405. […]
# On the % scale 0 is the no-effect control and ±100 the full control effect; potency means the concentration at half of the fitted maximal effect.
Structure (SMILES),"activity change, negative = inhibition",Potency
N[C@@H](Cc1cnc[nH]1)C(=O)O,21.1%,
CC(CCc1ccccc1)NCC(O)c1ccc(O)c(C(N)=O)c1 (centres undefined),25.6%,
C1CCc2nnnn2CC1,9.96%,
O=C(O)c1cc2cc(Cc3cccnc3)ccc2o1,15.7%,
C[N+]1(CCCCC[N+]2(C)CCCC2)CCCC1,27.8%,
CC(=O)O[C@H]1C[C@@H]2CC[C@@H]3[C@H](CC[C@@]4(C)[C@H]3C[C@H]([N+]3(C)CCCCC3)[C@@H]4OC(C)=O)[C@@]2(C)C[C@@H]1[N+]1(C)CCCCC1,,7.94 µM (active)
CC(C)COC(=O)OCN1C(=O)CN(CCN2CC(=O)N(COC(=O)OCC(C)C)C(=O)C2)CC1=O,11.5%,
COC(=O)[C@H]1[C@H]2C[C@H]3c4[nH]c5ccccc5c4CCN3C[C@H]2CC[C@@H]1O,53.8%,
CNCCC(Oc1ccccc1C)c1ccccc1 (centres undefined),17.8%,
CN1C2CCC1CC(OC(=O)c1c[nH]c3ccccc13)C2 (centres undefined),7.48%,
CC[C@H](C)C(=O)O[C@H]1CCC=C2C=C[C@H](C)[C@H](CC[C@@H]3C[C@@H](O)CC(=O)O3)[C@H]21,10.5%,
Oc1ccc(O)cc1,45.8%,
Nc1cc(Cl)c(NC2=NCCN2)c(Cl)c1,12.2%,
CCC(NC(C)C)C(O)c1ccc(O)c(O)c1 (centres undefined),4.44%,
COc1cc2c(cc1O)CC[C@@H]1[C@@H]2CC[C@]2(C)[C@@H](O)CC[C@@H]12,17.8%,
C[C@]12CC[C@@H]3c4ccc(O)cc4CC[C@H]3[C@@H]1CC[C@@H]2O,5.6%,
CCCn1c(=O)[nH]c(=O)c2[nH]cnc21,22.9%,
C[C@@H]1C(=O)NC2=Nc3cccc(Cl)c3CN21,18.9%,
CC(C)C[C@H]1C(=O)N2CCC[C@H]2[C@]2(O)O[C@](NC(=O)[C@@H]3C=C4c5cccc6[nH]c(Br)c(c56)C[C@H]4N(C)C3)(C(C)C)C(=O)N12,85.4%,
CC1(C)CCC(NC(=O)[C@@H](N)CCC(=O)O)CC1,20.8%,
CNCCC=C1c2ccccc2CCc2ccccc21,1.2%,
N[C@H](CO)C(=O)O,21.1%,
CCCC1O[C@@H]2C[C@H]3[C@@H]4CCC5=CC(=O)C=C[C@]5(C)[C@H]4[C@@H](O)C[C@]3(C)[C@]2(C(=O)CO)O1 (some centres undefined),11.4%,
O=C1CCC(c2ccc(-n3ccnc3)cc2)=NN1,5.13%,
